Laboratory results taken from the supplement of paper PMC3334620.
Whole data set: some 33,000 sequences, median “E-score (-0.5 to 0.5)” near -0.04, cut for the highest 2% near 0.36. The list comes from a sample in which the highest values are over-represented; it also holds similar and randomly drawn sequences.

The sequences below were run against T1, Hmlalpha2 (UniProt P0CY09) (assay: PBM E-score (8-mer binding enrichment) (E-score (-0.5 to 0.5)); higher = stronger / more preferred TF binding). Conditions: protein concentration: 200 nM; construct: GST-full length.
T1 sequence: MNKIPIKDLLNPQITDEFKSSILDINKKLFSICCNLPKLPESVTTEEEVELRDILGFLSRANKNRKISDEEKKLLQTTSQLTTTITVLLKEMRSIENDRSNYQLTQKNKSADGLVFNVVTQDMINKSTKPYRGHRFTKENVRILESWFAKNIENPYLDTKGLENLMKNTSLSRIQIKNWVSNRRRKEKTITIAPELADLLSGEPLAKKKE
Method: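 Universal 'all 10-mer' protein binding microarrays (Agilent AMADID 015681) probed with GST-tagged S. cerevisiae TFs (full-length or DBD) made by in vitro transcription/translation (PURExpress), about 100-200 nM. Bound TF was detected with fluorescent anti-GST. Each ungapped 8-mer (which stands for itself and its reverse complement) is scored by the PBM enrichment score (E-score), a modified Wilcoxon-Mann-Whitney statistic from -0.5 to +0.5, computed with the Universal PBM Analysis Suite. Scale: above 0.35 generally sequence-specific binding.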

Row | Sequence | PBM E-score
1 | CCAGTAGC | -0.157
2 | GGATGTAC | 0.225
3 | ATCTCCTG | -0.0358
4 | ACATAACT | 0.325
5 | ACGGGGGG | -0.22
6 | AAGTAAAG | 0.0486
7 | GTGTGTTA | 0.435
8 | CAGCATCC | -0.176
9 | AAACACAC | 0.34
10 | ATTCCCAC | -0.125
11 | GAACACAA | 0.319
12 | ACACGCAG | 0.313
13 | CAAGGTCA | -0.102
14 | ACCGTGAT | -0.0701
15 | AACACATA | 0.39
16 | ACACGAGT | 0.389
17 | ATATTACC | 0.187
18 | GATGTACC | 0.135
19 | ATTCTACG | 0.157
20 | CAGCACCG | -0.189
21 | CACCTATC | -0.0688
22 | ACATGGTA | 0.397
23 | GCTTTGAC | 0.074
24 | CTCTGACA | 0.132
25 | ATATGCCC | -0.274

Row | Sequence | PBM E-score
26 | CAGACACG | 0.0667
27 | AAGCCCTA | 0.0656
28 | ATAATACC | 0.0152
29 | TCGTGTCA | 0.395
30 | TTCACGAA | 0.019
31 | GGGCGAAC | -0.178
32 | ATTGCCCC | -0.315
33 | CAGTTCTC | -0.179
34 | ACGTTAAT | 0.304
35 | GCGCAACC | -0.228
36 | GCAAGCGA | 0.0703
37 | ATTTTTAC | 0.368
38 | CTCACACA | 0.114
39 | AAGGGTGC | -0.233
40 | GATTAAGA | 0.0797
41 | ATCCTGCA | -0.0119
42 | AATCTGAA | 0.102
43 | GATACTCA | -0.0664
44 | TGCCTCCA | -0.233
45 | CATTAACA | 0.409
46 | GCGCGGTA | 0.0518
47 | CGTATACA | 0.377
48 | AGGAAGAT | -0.192
49 | AACACACT | 0.313
50 | ATCGTGTC | 0.358

Row | Sequence | PBM E-score
51 | CATAACAA | 0.323
52 | ATAACATA | 0.437
53 | AACACACA | 0.391
54 | GGTGTTAA | 0.361
55 | AGATGTAT | 0.251
56 | AGCATCCC | -0.348
57 | GGTTCTCA | -0.0328
58 | ATGCGTAC | 0.273
59 | ACGTACAG | 0.0878
60 | AACACGGG | 0.387
61 | TAGTAAAA | 0.306
62 | GAGTGTTA | 0.21
63 | AATTTACC | 0.12
64 | ATTACAAC | 0.4
65 | CGCTGATC | -0.177
66 | GGATGTCA | 0.133
67 | TGTAAGAA | 0.391
68 | AATTAGGC | -0.0388
69 | ACCTTACC | 0.0897
70 | ACAATTAT | 0.214
71 | AACATAGA | 0.284
72 | AACCATGA | 0.149
73 | AAGAACCG | 0.117
74 | GTGTATAA | 0.391
75 | GCGACCAA | -0.0947

Row | Sequence | PBM E-score
76 | CATCTACA | 0.338
77 | TAGCAGCA | -0.0647
78 | CTGATTAA | 0.141
79 | TACGCGGA | 0.312
80 | TAATTACA | 0.462
81 | GCGTGTCC | 0.142
82 | GGTGAGTA | 0.135
83 | CAGACACA | 0.035
84 | CCAAAGAA | -0.0602
85 | CCGAATGC | -0.125
86 | GTGTAAAA | 0.467
87 | GTTTTAAA | 0.22
88 | ACGGGTTG | -0.15
89 | GAATAACC | -0.0464
90 | CTACATAG | 0.406
91 | AGTATACA | 0.322
92 | ATACGGTG | -0.0688
93 | GACACGAC | 0.394
94 | GTGTTTTA | 0.355
95 | GTTTCAGA | -0.0374
96 | ACATGGTG | 0.414
97 | AATCAACG | 0.202
98 | TAAATACA | 0.434
99 | AAGTAAAT | 0.341
100 | GGCTCTTA | -0.184

Row | Sequence | PBM E-score
101 | ACATGTCA | 0.402
102 | TGTTACAA | 0.31
103 | GTAGACGA | 0.17
104 | ACCTATGC | -0.0222
105 | GGTAATAC | 0.173
106 | AAATTCCT | -0.135
107 | ATTAACCC | 0.0714
108 | ATGTTGAC | 0.356
109 | AAGAGTAC | 0.0432
110 | AATACACG | 0.473
111 | CCGGTTTA | 0.0123
112 | CCGCAGTA | -0.0882
113 | CCCGATTC | -0.0455
114 | GGATAGGA | -0.212
115 | TGTATACA | 0.428
116 | GGAAGGTA | -0.132
117 | CGTAGAAA | 0.31
118 | CAAACATA | 0.118
119 | GAATTGAC | 0.104
120 | ATACTGGA | 0.0598
121 | AGTACACT | 0.074
122 | CGTGTTAA | 0.481
123 | AGACACGG | 0.228
124 | ACGTGTCT | 0.193
125 | ACACGACA | 0.412

Row | Sequence | PBM E-score
126 | TATTAACA | 0.428
127 | AATACAAG | 0.386
128 | GTTTAAAC | 0.41
129 | ATTTAACA | 0.429
130 | CAACACAA | 0.35
131 | ACACGTAC | 0.347
132 | AGCACCCA | -0.176
133 | GATGTTTA | 0.223
134 | AGAGAGCA | -0.234
135 | GTGTAAGA | 0.401
136 | GCGTGTGA | 0.284
137 | CAACACTA | 0.169
138 | CCTAGGCG | -0.303
139 | CGGAACCC | -0.13
140 | GAATACAA | 0.352
141 | ACCAGCAC | -0.0704
142 | AATTTCAC | 0.0769
143 | ACTATGTA | 0.444
144 | AGATGGTG | -0.0243
145 | GGTGTAAA | 0.351
146 | GTAAGTAC | 0.234
147 | ATGTATGA | 0.296
148 | AGACGATC | -0.29
149 | ATCTACGA | 0.014
150 | TACACATA | 0.408

Row | Sequence | PBM E-score
151 | AGAGTGCC | -0.257
152 | CCCATATC | -0.145
153 | ACGTAGAG | 0.224
154 | AATAACCT | 0.104
155 | CACACGGG | 0.218
156 | ATGTGTGC | -0.0456
157 | CACTACAG | 0.126
158 | ACATTACG | 0.336
159 | ACAACTCA | 0.194
160 | GGGCAGAA | 0.0375
161 | CTGCCAGA | -0.232
162 | CATGTACC | 0.287
163 | GCCTCTGA | -0.251
164 | TCACGACA | 0.116
165 | GGCATGGA | -0.113
166 | ATACACAT | 0.399
167 | GATGTAAA | 0.433
168 | GATGTCAA | 0.194
169 | CATGTCAC | 0.245
170 | GGTTTAAC | 0.279
171 | AATGGAGT | -0.0239
172 | CGTTTACA | 0.452
173 | AAGTGCCG | 0.00934
174 | TACATCTA | 0.263
175 | CATGTATC | 0.405
